Results published in PMC13494018.
A number with no mark means an inactive call. The rule behind the calls is not given here.

B1: design_376_bf9d4634-8475-4fdb-a175-1db49a23bdcd_1954_dldesign_0_cycle1_af2pred (protein)
chain: MTAEEAIKKIEEAAEKASKELKEIGKKNPAVAAYAKAASERVKRRAKRAIKEIKEKGLTGVQAEGLAEAASYFAEDQAENAKKKAEEA
B2: design_376_bf9d4634-8475-4fdb-a175-1db49a23bdcd_2064_dldesign_0_cycle1_af2pred (protein)
chain: SEKEEIIKRAKEVAERARKVAAEAKEIGPAALPVLNKATEARALANAARDLAEAGGNLEVAKEVLKEAEELLKKAEEELKKLKKE
B3: design_376_bf9d4634-8475-4fdb-a175-1db49a23bdcd_2125_dldesign_0_cycle1_af2pred (protein)
chain: SPYQKKLEEEAEEIIARARKLAEEAREAAKKAGPKIKSLADEAISYAAIARSLARDGVKYGEKYLELAKEELAKAEELAKEAVKLAKE
B4: design_376_bf9d4634-8475-4fdb-a175-1db49a23bdcd_2226_dldesign_0_cycle1_af2pred (protein)
chain: KYKEEAKKKTEEELEKAAKAVSKENAPKVEKVKKEALKALEEDFSKAAEIIRNFAKEEKENHDVVKKYAAKASEALYEARAAKEVEER
B5: design_376_bf9d4634-8475-4fdb-a175-1db49a23bdcd_2229_dldesign_0_cycle1_af2pred (protein)
chain: MAEKIKKAITEAREKYADARGYAYAAKKDPKFLPEAVKAADAAAAAWEALAKLDPANKAIYDANAAKAKAIGDAAKAAL
B6: design_376_bf9d4634-8475-4fdb-a175-1db49a23bdcd_2251_dldesign_0_cycle1_af2pred (protein)
chain: GAASAAEEAKGHAIAAEAYALSGKKKEEALEDAKKAGEYAKKATPEYQAAVKKLFEKKVERVKAKPESAETAEKMKALFEEVVA
B7: design_376_bf9d4634-8475-4fdb-a175-1db49a23bdcd_2270_dldesign_0_cycle1_af2pred (protein)
chain: SMAREKARKESEELRELVKKAREIAKEAKEKAKEKGPEAQKIAKEAAKEAAKAVWYFPDKEKSEKALQKAEELLKEI
B8: design_376_bf9d4634-8475-4fdb-a175-1db49a23bdcd_2272_dldesign_0_cycle1_af2pred (protein)
chain: AEEYLKEAKKYLEEAKKVAEKNPKAKPAYERGKKKYEEYLKKAKETGDYEEYAKKAYIAADQALEHAEFIAK
B9: design_376_bf9d4634-8475-4fdb-a175-1db49a23bdcd_2298_dldesign_0_cycle1_af2pred (protein)
chain: GLEEKAKKAVEKAKEYLKKAKAAMEKGDYKSALAYAEQAIHAATAAIKIAKEDPSLKELEEEAKKILEEAKKLLEEAEKKL
B10: design_376_bf9d4634-8475-4fdb-a175-1db49a23bdcd_2333_dldesign_0_cycle1_af2pred (protein)
chain: SEIAEKLAEWAEKAKASTREEAKAILDELLADEETKEYAELALEIVKDIAGEDAPAEAIGLALRIASDAAEA
B11: design_376_bf9d4634-8475-4fdb-a175-1db49a23bdcd_2363_dldesign_0_cycle1_af2pred (protein)
chain: AEEEAKQKELIKEMARHIQEAREYRNAAEKLPEKKEEYVKKALEHVEKALEAAEELIKNPKYKEYGEKGKKRAEEVRKKIEEVK
B12: design_376_bf9d4634-8475-4fdb-a175-1db49a23bdcd_2406_dldesign_0_cycle1_af2pred (protein)
chain: HMEELEKLLKEAEKAAKEAAEAYKKDPAEGKKWASKARDLSIEAISLDPSAYEKAKEIAEKVAEVDPEAGKKIKAILERTYEALKRA
B13: design_376_bf9d4634-8475-4fdb-a175-1db49a23bdcd_2407_dldesign_0_cycle1_af2pred (protein)
chain: MEEEEKKKKEEAKKLAKELGNLLIEAFDADVEDEEKGEEKLKEAKKLAKELKKLDPELGKKAEKRIKRFEESMKIAKELKEK
B14: design_376_bf9d4634-8475-4fdb-a175-1db49a23bdcd_2428_dldesign_0_cycle1_af2pred (protein)
chain: MEEAIKKLKEIAKKLKELSKEAEKLAKEYPKVKNEALKVSGYAETAADQAESALKNKEKAAEAAKWAEKRLEKVEKDLKEVKKKAK
B15: design_596_3e5f537c-0703-45f0-993f-ff416531349a_8_dldesign_0_cycle1_af2pred (protein)
chain: EEEEREKVIKKAKEVLDRNGKKALEYAKIVPEVAPEVEKTIKESRAEIEKAAGLSLEEAQKAAAAAVHKVQELRAEAYFLAEKKK
B16: design_596_3e5f537c-0703-45f0-993f-ff416531349a_46_dldesign_0_cycle1_af2pred (protein)
chain: KYKELLKKAKELYEKAIAAAGDPAKAAAELKKANAAFTDALAEARAESKENFKKVRKEYGELKAKYEAAKAAA
B17: design_596_3e5f537c-0703-45f0-993f-ff416531349a_73_dldesign_0_cycle1_af2pred (protein)
chain: AEKEKEAQKLLEEMVEYGEKKAKEAEKLNPKAGERIRRARERYEKYAKDPEKAKQYVEALKEYADHVVEAAKK
B18: design_596_3e5f537c-0703-45f0-993f-ff416531349a_232_dldesign_0_cycle1_af2pred (protein)
chain: LKAEAAEKSAEARELIAEAETLAKNIKNLSKEEAKEALKVAEEALKKAKEAAKLMAKVGEEELGKKLLERAKKAYKETKEAVKKKLK
B19: design_596_3e5f537c-0703-45f0-993f-ff416531349a_338_dldesign_0_cycle1_af2pred (protein)
chain: GSMEEKKKKEVEEAEKEAEKILEKAKKEAEKAAKKSPAQAVEVALEALSELKYLGSKYPEKAEEFEKRGRELVEEYKKKAE
B20: design_596_3e5f537c-0703-45f0-993f-ff416531349a_466_dldesign_0_cycle1_af2pred (protein)
chain: EEERTKLIKEASDLRREAIALLREAGKAADPATAGAAVFAIPDLEAFTAAAAAAAKAYPELAATWEAAAAKATASHAAVEKAEKL
B21: design_596_3e5f537c-0703-45f0-993f-ff416531349a_508_dldesign_0_cycle1_af2pred (protein)
chain: KEKIQKEGLKEIEKIAEEGIKEAKKYAEEGKYEEAKKIAKEALEKMREKAKELGEKVGEEAQKQGAKIIQKAREELSEYVQKAKLKK
B22: design_596_3e5f537c-0703-45f0-993f-ff416531349a_512_dldesign_0_cycle1_af2pred (protein)
chain: DADTIRAASKALKAAGKDPKTAPLAKEAKEALFKGLEYENKDPKKAAEYYKKAAELLRKLAEKAEAKEELLKVAEELEKKAEELKKK
B23: design_596_3e5f537c-0703-45f0-993f-ff416531349a_533_dldesign_0_cycle1_af2pred (protein)
chain: SAITEQNKKEALAERAKHVGEAAVKQAKAHAGDVAYIEKLQKQALEAGKKANEEGKKAAEAAAKEIAKIAAQAKAAK
B24: design_596_3e5f537c-0703-45f0-993f-ff416531349a_566_dldesign_0_cycle1_af2pred (protein)
chain: DKLVEEAKKAAEEAEKLLDKAIKVSPKAAAEAATAYALYENALSAAESGSATEEEVKAQLEKGKEKLKKAKEIMKKEEEKK
B25: design_596_3e5f537c-0703-45f0-993f-ff416531349a_642_dldesign_0_cycle1_af2pred (protein)
chain: SLEENYELAKRVAEAAKEAGKEAKKAGPELAPIGEKAEKEAKELLKEAELAYKDPSYIPEAGKEAQKALEAKAEADWAIAQYK
B26: design_596_3e5f537c-0703-45f0-993f-ff416531349a_666_dldesign_0_cycle1_af2pred (protein)
chain: SEEGKKKVEEAKKRAEKAKKKAKEAIKKSKEEGKAAVYSLLGIAESFKLLAKAMAKTDPEAGKKIKEVAEEAEKKAKELLEEVEK
B27: design_596_3e5f537c-0703-45f0-993f-ff416531349a_778_dldesign_0_cycle1_af2pred (protein)
chain: AAAEEEKEQKEKLEEVKELAKKMVEEVKEYAKKTTVEEAKKYLDEKKKELFKYAREKVGYEGVEEAVEAYGEARTAILKLEKN
B28: design_596_3e5f537c-0703-45f0-993f-ff416531349a_988_dldesign_0_cycle1_af2pred (protein)
chain: VEKVAKEAKKAAKEARKEAKKTKDGKAAQELLEAASEAEGYAILAEKDPKYAPKAKEAAKKAKELVEKVKKE
B29: design_596_3e5f537c-0703-45f0-993f-ff416531349a_1052_dldesign_0_cycle1_af2pred (protein)
chain: GEEKLKEAKKEAEKKLEELKKKGKEVGPEAVKIVEKAKERIEKKYKEAEKMKNKEAGALSFEEFAKDAIEAAKKQIEKLAKEKA
B30: design_596_3e5f537c-0703-45f0-993f-ff416531349a_1289_dldesign_0_cycle1_af2pred (protein)
chain: MNDALAAESYGEGLVEDAEKEAKEAIEKGASPEELKKVAKKARERAERVRRYAERRAKEAENSEEVLAAGEKAVKKLEEIAKELEKAA
B31: design_596_3e5f537c-0703-45f0-993f-ff416531349a_1299_dldesign_0_cycle1_af2pred (protein)
chain: MSKKLTEALSAFNKAAAAAAKLIDEEAKKDPKKAAEVKKLLAKAVYEIDNPEKAAAYLEAAAKAATDAATKAELNAAAAEAKKLGEL
B32: design_596_3e5f537c-0703-45f0-993f-ff416531349a_1302_dldesign_0_cycle1_af2pred (protein)
chain: KEKLIEEAKKEAKEVVEKAKAILKSKAKEGKLEEGIKEAANLLQEFQQKLTEISFENPEVKEDMEKIFKEARDELKAEIEAAKAA
B33: design_596_3e5f537c-0703-45f0-993f-ff416531349a_1315_dldesign_0_cycle1_af2pred (protein)
chain: SITYKNKALAYLEAAKHALEVAKKNVGDLEKVKKAYEQAKKFVEKALEYASKVTPEFLAEAKAESEKILAEMEKVLKEAE
B34: design_596_3e5f537c-0703-45f0-993f-ff416531349a_1329_dldesign_0_cycle1_af2pred (protein)
chain: MEASEELRKAIKYARELGEKGTEEHKKLAAEAVFYASSDPEKAIALLKEVAKDPKVKELAEKAIEHIKKLAEL
B35: design_596_3e5f537c-0703-45f0-993f-ff416531349a_1563_dldesign_0_cycle1_af2pred (protein)
chain: AEKHLKEAKKLAEEAKKLAEEAEKDPSTAPEKAKKAEEAARKAREEAKKAAEADPSVAPEAAKAAQEAYEARAVAEAVANRYLK
B36: design_596_3e5f537c-0703-45f0-993f-ff416531349a_1683_dldesign_0_cycle1_af2pred (protein)
chain: EEEKRREAAERLRELAKKALEDVENAPEYLEEAAREAEKVGDYTTAVLLEQLAEDVRKASPEEAVKFVRAGAERALRSAERLL
B37: design_596_3e5f537c-0703-45f0-993f-ff416531349a_1686_dldesign_0_cycle1_af2pred (protein)
chain: MDEEIKKKAIEIAQKALEAAAEYEAKAIRTGDEESKKKAEELRELAKKIREALKEGNIEEAKKYAEKAKKLIEEA
B38: design_596_3e5f537c-0703-45f0-993f-ff416531349a_1819_dldesign_0_cycle1_af2pred (protein)
chain: HAATVKAVAAEAKELAEEKIKAMKENAKDEEGIKLAVNSMKRFADNDAKLGPEAGAAAKAEYEKVEKAAKEIIKEAKA

Target: VTCN1, Q7Z7D3
Sequence (Q7Z7D3 whole entry): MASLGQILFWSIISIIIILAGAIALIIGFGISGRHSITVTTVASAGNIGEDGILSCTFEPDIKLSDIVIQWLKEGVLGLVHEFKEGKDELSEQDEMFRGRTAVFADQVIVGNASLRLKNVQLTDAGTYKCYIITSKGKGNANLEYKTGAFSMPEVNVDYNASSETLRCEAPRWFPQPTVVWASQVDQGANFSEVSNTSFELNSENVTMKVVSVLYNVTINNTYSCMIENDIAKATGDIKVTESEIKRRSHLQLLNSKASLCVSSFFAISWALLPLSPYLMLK

Q: Which “binding in a display sort” value does the source give for B1 here?
A: not found

Q: With B2 as the binder, how does the “binding in a display sort” value read?
A: not found

Q: How did the “binding in a display sort” value turn out when B3 was run?
A: not found

Q: For B4, which “binding in a display sort” value is on record?
A: not found

Q: B5 was tested. Which “binding in a display sort” value did it give?
A: not found

Q: For B6, which “binding in a display sort” value is on record?
A: not found

Q: For B7, which “binding in a display sort” value is on record?
A: not found

Q: For B8, which “binding in a display sort” value is on record?
A: not found

Q: For B9, which “binding in a display sort” value is on record?
A: not found

Q: How did the “binding in a display sort” value turn out when B10 was run?
A: not found

Q: How did the “binding in a display sort” value turn out when B11 was run?
A: not found

Q: B12 was tested. Which “binding in a display sort” value did it give?
A: not found

Q: For B13, which “binding in a display sort” value is on record?
A: not found

Q: With B14 as the binder, how does the “binding in a display sort” value read?
A: not found

Q: How did the “binding in a display sort” value turn out when B15 was run?
A: not found

Q: For B16, which “binding in a display sort” value is on record?
A: not found

Q: For B17, which “binding in a display sort” value is on record?
A: not found

Q: For B18, which “binding in a display sort” value is on record?
A: not found

Q: Which “binding in a display sort” value does the source give for B19 here?
A: not found

Q: Which “binding in a display sort” value does the source give for B20 here?
A: not found

Q: B21 was tested. Which “binding in a display sort” value did it give?
A: not found

Q: Which “binding in a display sort” value does the source give for B22 here?
A: not found

Q: With B23 as the binder, how does the “binding in a display sort” value read?
A: not found

Q: B24 was tested. Which “binding in a display sort” value did it give?
A: not found

Q: How did the “binding in a display sort” value turn out when B25 was run?
A: not found

Q: For B26, which “binding in a display sort” value is on record?
A: not found

Q: Which “binding in a display sort” value does the source give for B27 here?
A: not found

Q: How did the “binding in a display sort” value turn out when B28 was run?
A: not found

Q: For B29, which “binding in a display sort” value is on record?
A: not found

Q: For B30, which “binding in a display sort” value is on record?
A: not found

Q: Which “binding in a display sort” value does the source give for B31 here?
A: not found

Q: For B32, which “binding in a display sort” value is on record?
A: not found

Q: How did the “binding in a display sort” value turn out when B33 was run?
A: not found

Q: Which “binding in a display sort” value does the source give for B34 here?
A: not found

Q: How did the “binding in a display sort” value turn out when B35 was run?
A: not found

Q: How did the “binding in a display sort” value turn out when B36 was run?
A: not found

Q: B37 was tested. Which “binding in a display sort” value did it give?
A: not found

Q: With B38 as the binder, how does the “binding in a display sort” value read?
A: not found
